Records with an inconclusive call do not appear. Where a call stands in place of a potency, no number is given. The source made the active and inactive calls. Calls come from the whole dose curve; as a rule, active = well fitted cell-killing curve with a large enough effect in the repeat runs (not every such curve was filed as active); inconclusive = weak or mixed curves, or effect the other way; inactive = no such curve, though single readings can be large or run the other way.

A short description of the experiment: qHTS assay to identify small molecule antagonists of the estrogen related receptor signaling pathway with the pleiotropic PPARgamma coactivator (PGC) from Tox21 10K library - cell viability counter screen (AID 1224840). Note: nearly all actives have a fitted effect of over 40% in size. To be noted: PGC/ERR reporter cells viability, CellTiter-Fluor, 17.5 h; series mostly up to 92.4 µM. The text has this:
National Center for Advancing Translational Sciences [NCATS]
NIH Chemical Genomics Center [NCGC]
U.S. Environmental Protection Agency [EPA]
National Institutes of Environmental Health Sciences [NIEHS]
National Toxicology Program [NTP]
U.S. Food and Drug Administration [FDA]
Estrogen related receptors (ERRs), the first orphan nuclear receptors discovered, play an important role in the control of cellular energy metabolism. ERRs are required for high-energy production in response to the environmental challenges. The pleiotropic PPARgamma coactivator (PGC) is a major partner of ERR and a key regulator in energy homeostasis. Together they have been implicated in the etiology of metabolic disorders such as Type 2 diabetes and metabolic syndrome. ERR-alpha was also identified as an adverse marker for breast cancer progression; ERR-alpha-positive tumors have a poor prognosis. To screen and to identify environmental compounds that perturb the ERR and PGC/ERR signaling pathways could provide valuable information for potential therapeutic or preventive measures in the treatment of metabolic disease. To differentiate true PGC/ERR antagonists or agonist from cytotoxic substances, the assay is multiplexed with cell viability assay.
Tox21 Assay Protocol Summary:
The PGC/ERR cells were dispensed at 2,000 cells/5 ul/well in 1536-well white plates using a Multidrop dispenser. After the assay plates were incubated at a 37 C/5% CO2 incubator for 6 hours, 23 nL of compounds dissolved in DMSO, positive and negative controls or DMSO only was transferred to the assay plate by a pin tool. The plates were incubated at 37 C for 17.5 hours. 1 ul/well of CellTiter-Fluor reagent was added into the assay plates using a Flying Reagent Dispenser. After 30-minute incubation at 37 C/5% CO2, the fluorescence intensity in the plates was measured using a ViewLux plate reader.
For orientation: In qHTS, concentration-response curves come from the screen itself.
Turning to `CC(=O)CC/C=C(\C)CC/C=C(\C)CC/C=C(\C)CCC=C(C)C`, the Potency result is “inactive”.

As to `CC(CC(C#N)(c1ccccc1)C(C)C)N(C)C` (stereo not given), the Potency entry was “inactive”.

Regarding `O=C(O)c1ccncc1`, the Potency result was “inactive”.

`O=C(O)c1ccccc1[N+](=O)[O-]`: the Potency result is “inactive”.

As to `O=C1CCCN1CCO`, the Potency result is “inactive”.

As to `CCCC(=O)OCc1ccccc1`, the Potency result is “inactive”.

As to `CCCCCCCCCCCCCCCCC(=O)O`, the Potency result was “inactive”.

Take `CCCCCCCCCC(C)C=O` (stereo not given): the Potency entry is “inactive”.

On to `CC(=O)c1cccnc1`, for which the Potency entry was “inactive”.

Regarding `C/C(=C\C(C)CC(C)CC(C)C)C1CC(=O)OC1=O` (stereo not given), the Potency result is “inactive”.

With `CCCCOC(=O)CC#N`, the Potency entry is “inactive”.

Turning to `C/C=C1\[C@H]2C=C(C)C[C@]1(N)c1ccc(=O)[nH]c1C2`, the Potency entry is “inactive”.

For the compound `CC(CCl)OC(C)CCl` (stereo not given), the Potency entry is “inactive”.

For the compound `CCC(=O)O[C@@H]1C[C@H]2CC[C@]1(C)C2(C)C`, the Potency entry was “inactive”.

For `CCCCCCCCCCCCSCCOCCO`, the Potency entry was “inactive”.

Consider `CC(=O)c1ccc(Cl)c(Cl)c1Cl`, for which the Potency result is “inactive”.

In the case of `CCCCCCCCCCCCN1CCOCC1`, the Potency result was “inactive”.

For `Cc1c(Cl)cccc1[N+](=O)[O-]`, the Potency result is “inactive”.

With `Clc1ccccc1-c1nc(-c2ccncc2)no1`, the Potency result is “inactive”.

`FC(F)(Cl)C(F)(Cl)Cl`: the Potency result was “inactive”.

`CC(O)CN` (stereo not given): the Potency entry is “inactive”.

Regarding `O=C(O)COCC(=O)O`, the Potency entry was “inactive”.

In the case of `Nc1nc(Cl)nc2c1ncn2[C@H]1C[C@H](O)[C@@H](CO)O1`, the Potency entry is “inactive”.

As for `CCN(CC)CC(=O)OCC(=O)[C@@]1(O)CC[C@H]2[C@@H]3CCC4=CC(=O)CC[C@]4(C)[C@H]3[C@@H](O)C[C@@]21C`, the Potency result is “inactive”.

On to `COc1ccc(C(=O)c2ccc(C)cc2)c(O)c1`, for which the Potency result is “inactive”.

As to `Nc1ccc(F)cc1F`, the Potency result is “inactive”.

For `CCCCCCCCCCCCCCCCCCCl`, the viability change, negative = cytotoxic is 10.7% [at 8.39 µM] (inactive).

Consider `CCCOC(C)=O`, for which the Potency result was “inactive”.

For `CC(C)(C)c1ccc(CCC=O)cc1`, the Potency entry is “inactive”.

As for `CCC(C)C1N=C(C)C(C)S1` (stereo not given), the Potency result was “inactive”.

In the case of `O=C(Cl)c1ccc(F)c(Cl)c1`, the Potency entry was “inactive”.

For `NCCOCCOCCN`, the Potency entry is “inactive”.

For `CS(C)=O`, the Potency result is “inactive”.

Turning to `Oc1ccc(Oc2ccccc2)cc1`, the Potency result was “inactive”.

For `N#Cc1ccc(CC(=O)c2cccc(C(F)(F)F)c2)cc1`, the Potency result is “inactive”.

Turning to `CCCCCCC/C=C/C=O`, the Potency result is “inactive”.

Take `CC1(C)CC(O)CC(C)(C)N1[O]`: the Potency entry is “inactive”.

Consider `Cc1ccc(NC(=O)c2ccc(CN3CCN(C)CC3)cc2)cc1Nc1nccc(-c2cccnc2)n1`, for which the Potency result was “inactive”.

In the case of `COc1cc(CNC(=O)CCCC/C=C/C(C)C)ccc1O`, the Potency result was “inactive”.

For the compound `CC1(C)[C@@H]2CC[C@]3(C2)[C@@H]1C(=O)CCC3(C)C`, the Potency result was “inactive”.
